# Data taken from PMC5540273 (PLoS ONE, 2017).
# How the values were obtained:
# Settings in all cases: concentration: 1 μM, replicates: in singlicate; n = 1
# ADCK4 = tested on: ADCK4
# AKT1 = tested on: AKT1
# AKT2 = tested on: AKT2
# AKT3 = tested on: AKT3
# ALK = tested on: ALK
# AMPK-alpha1 = tested on: T1, AMPK-alpha1
# T1 construct: gene PRKAA1
# AMPK-alpha2 = tested on: T2, AMPK-alpha2
# T2 construct: gene PRKAA2
# ANKK1 = tested on: ANKK1
# ARK5 = tested on: T3, ARK5
# T3 construct: gene NUAK1
# ASK1 = tested on: T4, ASK1
# T4 construct: gene MAP3K5
# ASK2 = tested on: T5, ASK2
# T5 construct: gene MAP3K6
# AURKA = tested on: AURKA
# AURKB = tested on: AURKB
# AURKC = tested on: AURKC
# AXL = tested on: AXL
# BIKE = tested on: T6, BIKE
# T6 construct: gene BMP2K
# BLK = tested on: BLK
# BMPR1A = tested on: BMPR1A
# BMPR1B = tested on: BMPR1B
# BMPR2 = tested on: BMPR2
# 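Further: KINOMEscan kinase panel screen.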
SMILES,%Inh (ADCK4) [%],%Inh (AKT1) [%],%Inh (AKT2) [%],%Inh (AKT3) [%],%Inh (ALK) [%],%Inh (AMPK-alpha1) [%],%Inh (AMPK-alpha2) [%],%Inh (ANKK1) [%],%Inh (ARK5) [%],%Inh (ASK1) [%],%Inh (ASK2) [%],%Inh (AURKA) [%],%Inh (AURKB) [%],%Inh (AURKC) [%],%Inh (AXL) [%],%Inh (BIKE) [%],%Inh (BLK) [%],%Inh (BMPR1A) [%],%Inh (BMPR1B) [%],%Inh (BMPR2) [%]
Cl.O=C(Nc1ccc(Oc2ccc3[nH]c(NC(=O)c4ccco4)nc3c2)cc1)Nc1cc(C(F)(F)F)ccc1F [GW683134],0,0,12,0,27,0,16,1,12,0,0,0,92.6,50,96,15,54,0,0,0
Cl.Cl.NC(CNC(=O)c1cc(Br)c(-c2ccnc3[nH]ccc23)s1)c1ccccc1 (centres unmarked) [GSK1322949],76,66,15,88,59,73,46,38,0,0,20,67,35,95.2,90.8,100,44,0,12,58
Cc1ccc(C)c(NC(=O)Nc2ccc(C)c(-c3ccc(C(=O)Nc4ccncc4)cc3)c2)c1 [GSK1398473],25,0,0,0,38,15,0,0,17,0,0,0,21,22,90,13,0,0,0,0
Cc1ccc(NC(=O)c2ccnc(N3CCCCC3)c2)cc1-c1ccc(C(=O)NCC2CC2)cc1 [GW775610],0,0,0,0,10,19,0,0,2,0,0,66,25,35,31,10,10,0,0,0
Cn1cc(-c2ccc3c(c2)CCN3C(=O)Cc2cc(F)cc(C(F)(F)F)c2)c2c(N)ncnc21 [GSK2635225],10,0,0,0,0,3,21,25,15,0,0,20,56,54,94,23,40,0,0,0
NCCC(NC(=O)c1cc(Br)c(-c2ccnc3[nH]ccc23)s1)c1ccccc1.O=C(O)C(F)(F)F.O=C(O)C(F)(F)F (centres unmarked) [GSK1307810],60,91.6,52,87,50,52,34,0,18,15,11,87,13,99.7,76,100,0,0,0,52
CN(c1ccc(NC(=O)Nc2cccc(Cl)c2)cc1)c1ccnc(N)n1.Cl [GW830707],6,23,3,12,0,0,18,0,0,2,15,28,68,70,37,4,0,0,0,52
Cc1ccc(Nc2ccnc(Nc3ccc(C)c(F)c3)n2)cc1O.Cl [GW582868],74,0,0,0,38,0,0,0,40,0,0,0,0,19,32,29,51,7,30,7
COc1cc(Nc2nccc(N3CCC(NS(=O)(=O)c4ccc(NC(C)=O)cc4)CC3)n2)cc(OC)c1OC [GSK1379825],96.2,0,15,0,32,17,50,0,43,0,9,59,71,71,14,75,50,29,0,0
Cl.Cl.NCC(NC(=O)c1cc(-c2cccnc2)c(-c2ccnc3[nH]ccc23)s1)c1ccccc1 (centres unmarked) [GSK1323434],71,7,10,86,23,0,0,0,0,0,16,15,19,36,23,63,40,0,51,5
